22 molecules from PubChem BioAssay (NCATS) can be followed below.

Unmarked numbers belong to inactive results. Records with an inconclusive call do not appear. Calls of active or inactive are those of the source. Calls follow the shape of the dose curve; as a rule, active = well fitted curve in the direction sought with a large enough effect; inconclusive = small, poorly fitted or top-dose-only effect, or another doubt; inactive = no such curve, though single readings can be large; an effect the other way counts as inactive or inconclusive.

Assay [1] addresses Glutathione peroxidase 1 (Homo sapiens) (UniProt P07203). Briefly: Primary qHTS Assay for Inhibitors of Recombinant Selenoprotein Glutathione Peroxidase 1 (GPX1) (AID 1845191). Also: nearly all actives have a fitted effect of over 65% in size. As to activity, negative = inhibition: % is scaled to controls: 0 for no effect and ±100 for the full control effect. The essentials: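 Recombinant GPX1 (10 nM final) was preincubated with compound for 30 min at room temperature, then reacted with 1 mM GSH, 0.5 mM CHP, 0.5 mM NADPH and 100 nM glutathione reductase; NADPH fluorescence (340/450 nm) was read at 0 and 15 min.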
Background: qHTS replaces the single test concentration by a dilution series.

The target in assay [2] is Phospholipid hydroperoxide glutathione peroxidase GPX4 (Homo sapiens) (UniProt P36969). Put plainly: Primary qHTS Assay for Inhibitors of Recombinant Selenoprotein Glutathione Peroxidase 4 (GPX4) (AID 1845192). Also: nearly all actives have a fitted effect of over 65% in size. As to activity change, negative = inhibition: series mostly up to about 50 µM; % is scaled to controls: 0 for no effect and ±100 for the full control effect. The essentials: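 GR-coupled readout: 100 nM GR, 1 mM GSH, 0.5 mM NADPH; NADPH fluorescence (ex 340/em 450 nm) read at t=0 and after 15 min RT. GPX4 200 nM, preincubated 30 min with compound; substrate 0.5 mM CHP.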

Assay [3] deals with Luciferin 4-monooxygenase (Photinus pyralis) (UniProt P08659). Put plainly: Primary firefly luciferase (FLuc) qHTS assay for identification of artifact compounds. (AID 1845220). Also: nearly all actives have a fitted effect of over 60% in size. Also: potency is read from the fitted curve at half-maximal effect.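 As to activity change, negative = inhibition: series mostly up to about 54 µM; plate controls were DMSO vehicle for no effect and no enzyme for full effect.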 An outline of the steps: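 In this counter-screen for luciferase artifacts, test compounds met substrate (10 uM each luciferin and ATP) before 10 nM enzyme started the reaction. Light output was measured 5 min later.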

Assay [4] can be described thus: Primary fluorescence-based thiol-reactive (MSTI) qHTS assay for identification of artifact compounds. (AID 1845221). Also: nearly all actives have a fitted effect of over 65% in size. Also: potency is read from the fitted curve at half-maximal effect.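 As to activity change, negative = thiol reactive: series mostly up to about 54 µM; thiol-reactive compounds lower the probe fluorescence signal.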 The essentials:
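A multi-concentration qHTS design tested compounds against 4 uM MSTI, pH 7.4 phosphate-buffered saline. Plates were protected from light for 1 h at room temperature before imaging fluorescence.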

Assay [5] has as its system Nanoluciferase (engineered Oplophorus gracilirostris luciferase). Put plainly: Primary Nanoluciferase (NLuc) qHTS assay for identification of artifact compounds. (AID 1845222).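 Also: NLuc secreted into diluted conditioned medium of S16 cells; series mostly up to about 54 µM; 0% = DMSO and -100% = no enzyme.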 The essentials:
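Using secreted nanoluciferase in S16 culture medium (0.22 um filtered, 1:55 dilution), compounds were preincubated 15 min at RT. Signal was generated with Nano-Glo reagent (1:100) over 5 min.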

Assay [6] in a line: Primary redox qHTS assay for identification of artifact compounds. (AID 1845223).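 Also: 0% = DMSO and 100% = reference compound.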 An outline of the steps:
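Amplex Red (25 uM) and HRP (250 mU/mL) in HBSS, with compounds for 15 min, then 250 uM DTT for 30 min, room temperature, dark. Fluorescence 525/598 nm read; normalized to DMSO and 10 uM DA3003; Hill fit.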

Sequence of Glutathione peroxidase 1 (Homo sapiens) (P07203 whole entry, looked up): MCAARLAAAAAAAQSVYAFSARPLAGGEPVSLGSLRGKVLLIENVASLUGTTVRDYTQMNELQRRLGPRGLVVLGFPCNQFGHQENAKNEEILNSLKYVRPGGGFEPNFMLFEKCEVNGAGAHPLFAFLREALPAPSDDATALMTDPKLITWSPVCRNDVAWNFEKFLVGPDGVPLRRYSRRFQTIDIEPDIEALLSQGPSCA
Sequence of Phospholipid hydroperoxide glutathione peroxidase GPX4 (Homo sapiens) (P36969 whole entry, looked up): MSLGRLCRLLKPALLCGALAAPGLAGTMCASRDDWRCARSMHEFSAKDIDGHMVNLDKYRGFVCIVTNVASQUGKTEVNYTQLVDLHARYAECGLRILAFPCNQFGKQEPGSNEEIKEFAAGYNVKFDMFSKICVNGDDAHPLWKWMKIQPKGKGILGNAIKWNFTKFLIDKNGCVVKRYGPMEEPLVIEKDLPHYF

`CC(=O)OCC(Cc1ccccc1)NC(=O)C(Cc1ccccc1)NC(=O)c1ccccc1` (configuration not stated): the Potency entry in assay [1], in assay [2], in assay [3], in assay [4], in assay [5] and in assay [6] was “inactive” throughout.
Regarding `C[C@@H]1CC[C@]2(C(=O)O)CC[C@]3(C)C(=CCC4[C@@]5(C)C[C@@H](O)[C@@H](O)C(C)(C)C5CC[C@]43C)C2[C@]1(C)O` (some centres not stated), the Potency result in assay [1], in assay [2], in assay [3], in assay [4], in assay [5] and in assay [6] was “inactive” each time.
As for `CC(=O)[C@@H]1C[C@H](C(C)(C)O[C@@H]2O[C@H](CO)[C@@H](O)[C@H](O)[C@H]2O)CC[C@@]2(CO)OC(=O)C[C@@H]12`, the Potency entry in assay [1], in assay [2], in assay [3], in assay [4], in assay [5] and in assay [6] was “inactive” in each case.
Regarding `CC(CC(C)O[C@@H]1O[C@H](CO)[C@@H](O)[C@H](O)[C@H]1O)OC(=O)/C=C/c1ccc(O)cc1` (some centres not stated), the Potency result in assay [1], in assay [2], in assay [3], in assay [5] and in assay [6] was “inactive” in each case. In addition, the Potency in assay [4] is 4.62 µM (active).
`Cc1c(F)cc(C(=O)NC2CC2)cc1-c1ccc(C(=O)NCC(C)(C)C)cn1`: the Potency entry in assay [1], in assay [2], in assay [3], in assay [4] and in assay [6] was “inactive” in each case.
On to `CC(=O)O[C@@H]1[C@H](OC(C)=O)C[C@@]2(C)C(CC[C@@H](C)[C@]23Cc2c(O)cc4c(c2O3)CN([C@@H](CCC(=O)O)C(=O)O)C4=O)C1(C)C` (some centres not stated), for which the Potency result in assay [1], in assay [2], in assay [3], in assay [4], in assay [5] and in assay [6] was “inactive” in each case.
Take `NC(=O)NCCCC(NC(=O)Cc1ccccc1)C(=O)O` (configuration not stated): the Potency entry in assay [1], in assay [2], in assay [3], in assay [4], in assay [5] and in assay [6] was “inactive” in each case.
In the case of `C/C=C(\C)C(=O)OC1CC2C(CC=C3CC(OC4CC(OC)C(OC5CC(OC)C(OC6CC(OC)C(OC7CC(OC)C(OC8CC(OC)C(OC9OC(CO)C(O)C(O)C9O)C(C)O8)C(C)O7)C(C)O6)C(C)O5)C(C)O4)CCC32C)C2(O)CCC(C(C)=O)C12C` (configuration not stated), the Potency result in assay [1] and in assay [2] was “inactive” each time. In addition, in assay [3], the activity change, negative = inhibition is 2.55% [at 11.6 µM]. Besides, the activity change, negative = thiol reactive in assay [4] was 7.96% [at 11.5 µM]. Also, the activity, negative = inhibition in assay [5] was 4.2% [at 11.6 µM]. In addition, in assay [6], the redox activity (% of DA3003) is 12.2% [at 11.5 µM].
As for `C[C@]12CC[C@@H]3c4ccc(O)cc4CC[C@H]3[C@@H]1C[C@@H](O[C@@H]1O[C@H](C(=O)O)[C@@H](O)[C@H](O)[C@H]1O)[C@@H]2O`, the Potency result in assay [1], in assay [2], in assay [3], in assay [4] and in assay [6] was “inactive” in each case.
As for `CC(C(=O)Nc1cc(C#N)ccc1CCCC(=O)O)c1ccc(F)c2ccccc12` (configuration not stated), the Potency entry in assay [1], in assay [2], in assay [3], in assay [4] and in assay [6] was “inactive” each time.
Turning to `Cc1oc(S(=O)(=O)N2CCCCC2)cc1NC(=O)Nc1ccccc1`, the Potency result in assay [1], in assay [2], in assay [3], in assay [4], in assay [5] and in assay [6] was “inactive” throughout.
Regarding `COc1ccc(CCC(=O)O)c(O[C@@H]2O[C@H](CO)[C@@H](O)[C@H](O)[C@H]2O)c1`, the Potency result in assay [1], in assay [2], in assay [3], in assay [4], in assay [5] and in assay [6] was “inactive” each time.
As for `COc1c2cc(c(O[C@@H]3O[C@H](CO)[C@@H](O)[C@H](O)[C@H]3O)c1OC)CCCCC(O)CCc1ccc(O)c-2c1` (some centres not stated), the Potency result in assay [1], in assay [2], in assay [3], in assay [5] and in assay [6] was “inactive” throughout. Moreover, the Potency in assay [4] is 6.53 µM (active).
With `COc1cccc2c1c(O)c(C(=O)N(C)c1ccc(C(F)(F)F)cc1)c(=O)n2C`, the Potency result in assay [1], in assay [2], in assay [3], in assay [4], in assay [5] and in assay [6] was “inactive” each time.
`OC[C@H]1O[C@@H](OCCc2ccccc2)[C@H](O[C@@H]2OC[C@@H](O)[C@H](O)[C@H]2O)[C@@H](O)[C@@H]1O`: the Potency entry in assay [1], in assay [2], in assay [3], in assay [5] and in assay [6] was “inactive” in each case. The Potency in assay [4] was 4.12 µM (active).
For `COc1ccc(C2COc3cc(O)ccc3C2)c(O)c1OC` (configuration not stated), the Potency entry in assay [1], in assay [2], in assay [4], in assay [5] and in assay [6] was “inactive” throughout. The Potency in assay [3] is 19 µM (active).
On to `O=C(Cn1c2ccccc2c2nc3n(c(=O)c21)CCS3)N1CCCC1`, for which the Potency result in assay [1], in assay [2], in assay [3], in assay [4] and in assay [6] was “inactive” each time.
With `CC(O)C(O)/C=C/C=C/C(=O)O[C@@H]1C=C(C(=O)O)[C@](O)(CO)[C@@]2(C)CCCC(C)(C)[C@H]12` (some centres not stated), the Potency entry in assay [1], in assay [2], in assay [3], in assay [4], in assay [5] and in assay [6] was “inactive” throughout.
As to `CC(=O)OC[C@]12[C@H](OC(C)=O)[C@H](OC(=O)c3ccccc3)[C@@H]3[C@@H](OC(C)=O)[C@]1(OC3(C)C)[C@H](C)C[C@H](OC(=O)c1ccccc1)[C@@H]2OC(=O)c1ccccc1`, the Potency entry in assay [1], in assay [2], in assay [3], in assay [4], in assay [5] and in assay [6] was “inactive” in each case.
Turning to `C[C@@H]1CC[C@]2(C(=O)O)CC[C@]3(C)C(=CCC4[C@@]5(C)C[C@@H](O)[C@H](O)[C@@](C)(CO)C5CC[C@]43C)C2[C@H]1C` (some centres not stated), the Potency entry in assay [1], in assay [2], in assay [3], in assay [4], in assay [5] and in assay [6] was “inactive” each time.
Regarding `CC(=O)OC[C@]12[C@@H](OC(=O)c3ccoc3)C[C@@H]3[C@@H](OC(C)=O)[C@]1(OC3(C)C)[C@@](C)(O)C[C@H](OC(=O)c1ccoc1)[C@@H]2OC(=O)c1ccoc1`, the Potency entry in assay [1], in assay [2], in assay [3], in assay [4], in assay [5] and in assay [6] was “inactive” each time.
Regarding `O=C(/C=C/c1ccccc1)OC[C@H]1O[C@@H](OC(=O)c2cc(O)c(O)c(O)c2)[C@H](O)[C@@H](O)[C@@H]1O`, the Potency entry in assay [1], in assay [2], in assay [3] and in assay [6] was “inactive” each time. The Potency in assay [4] is 0.327 µM (active).
